Out of some 52,000 compounds screened, about 4,300 (8.3%) were called active. This is one part of a sample in which actives are shown more often than they occur. A number with no mark means an inactive call. Cut-off read from the data, not from the text of the source: active = survival mostly below about 52% (no sharp cut-off); inactive = mostly above about 56%.

The assay has as its system DeltatarO mutant. Kind of assay: S. aureus survival, RN4220 and DeltatarO strains – OD600, teichoic acid synthesis inhibitors, primary screen (AID 463173). The conditions noted are these: S. aureus RN4220 wild type/DeltatarO growth, OD600, 18 h, stronger effect = lower value, screened at 18.75 µg/mL (by protocol).
Take `CCOC(=O)c1cc(OC(=O)c2cccc(F)c2)n(-c2ccccc2)n1`: the survival was 61%.

Consider `CN(Cc1ccccc1)C(=O)Cn1ncc2c3ccccc3n(Cc3cccc(Cl)c3)c2c1=O`, for which the survival was 90%.

`Cc1cccc(C)c1NC(=O)C(=O)NCC(c1cccnc1)N1CCc2ccccc21` (stereo not drawn): the survival is 62%.

Take `Cc1c(N)c(C)c(N)c(C)c1N`: the survival was 96%.

On to `CCCNC(=O)c1ccc2nc(CCc3ccccc3)oc2c1`, for which the survival is 78%.

On to `COc1cccc(NC(=O)c2oc3ccccc3c2NC(=O)C2CCCCC2)c1`, for which the survival is 66%.

As for `CC1CCN(c2nc3nonc3nc2Nc2ccc(F)cc2)CC1`, the survival was 78%.

For `Cc1cc(Nc2ccc(Cl)cc2C)nc(-n2nc(C)cc2C)n1`, the survival was 74%.

Take `COC(=O)CC1Oc2ccccc2-n2cc(-c3ccc(C)cc3)nc21` (stereo not drawn): the survival is 64%.

As to `COc1ccc(Cl)cc1C1CC(=O)Nc2cc3c(cc21)OCCO3` (stereo not drawn), the survival is 102%.

For the compound `CC(C)(C)n1cnc2cc(NS(=O)(=O)c3ccccc3)ccc21`, the survival is 86%.

`O=C(c1ccc(CSc2nc3ccncc3n2Cc2ccccc2)cc1)N1CCCCCC1`: the survival is 70%.

As to `COc1ccc(N2CCN(S(=O)(=O)c3ccc4c(c3)C(C(C)C)C(=O)N4)CC2)cc1` (stereo not drawn), the survival is 125%.

For the compound `O=C(O)c1cc2nc3c(c(C(F)(F)F)n2n1)CCC3`, the survival is 89%.

With `CN(C)c1ccc(C(CNS(=O)(=O)c2ccc(F)cc2F)N2CCOCC2)cc1` (stereo not drawn), the survival is 69%.

`COc1ccc(NC(=O)c2c(NC(=O)c3ccncc3)sc3c2CCC(C(C)(C)C)C3)cc1` (stereo not drawn): the survival was 41% (active).

Regarding `Cc1c(C(=O)N(Cc2ccc(N(C)C)cc2)C2CCS(=O)(=O)C2)oc2ccccc12` (stereo not drawn), the survival is 42% (active).

`CC1CCc2c(sc3nnn(Cc4ccccc4Cl)c(=O)c23)C1` (stereo not drawn): the survival was 13% (active).

In the case of `CC(=O)c1ccc(NC(=O)Cn2ncc3c(C)n(Cc4ccc(F)cc4)c(C)c3c2=O)cc1`, the survival is 60% (active).

Regarding `Cc1ccc(-n2c(-c3cccc(C)c3)nc3c(cnn3-c3ccccc3)c2=O)cc1`, the survival is 19% (active).

Turning to `CCn1c(C(=O)NCc2ccc(C)cc2)cc2sc(Cl)cc21`, the survival was 92%.

As for `COCCNC(=O)CCCn1c(SCc2ccccc2Cl)nc2c(sc3ccccc32)c1=O`, the survival was 129%.

Turning to `Cc1cc(Nc2ccc(C)c(C)c2)n2cnnc2n1`, the survival was 94%.

Consider `Cc1ccc(NS(=O)(=O)c2ccc3[nH]c4c(c3c2)CCCCCC4)cc1`, for which the survival was 84%.

Consider `CN(C)c1ccc(CNC(=O)CN2C(=O)CCn3nc(-c4cn(C)c5ccccc45)cc32)cc1`, for which the survival is 54%.

Take `COc1ccc(OC)c(NC(=O)c2cn3c4c(ccc(Cl)c4c2=O)OC(C)C3)c1` (stereo not drawn): the survival was 87%.

As for `COc1cccc(N2CCN(C(=O)c3nn(C)c4c3CSc3ccc(C)cc3-4)CC2)c1`, the survival was 117%.

Turning to `CC(=O)c1cccc(Nc2nc(-c3ccccc3Cl)nc3ccccc23)c1`, the survival is 38% (active).

As to `Cc1ccc(-n2nc(CO)c(C(=O)NC(C)c3ccccc3)n2)cc1C` (stereo not drawn), the survival is 41% (active).

With `CCn1nnc2cc(C(=O)Nc3ccc(C)c(Cl)c3)ccc21`, the survival was 54%.

With `CCc1ccc2c(c1)c(=O)c(S(=O)(=O)c1ccccc1)cn2CC(=O)Nc1ccc(OC)cc1`, the survival was 76%.

Take `CCOc1ccc(N(CC)S(=O)(=O)c2cc(Br)cc3c2N(C(C)=O)C(C)C3)cc1` (stereo not drawn): the survival was 60%.

As for `Cc1ccc(CS(=O)(=O)c2ncc(Cl)c(C(=O)Nc3nc4ccc(C)cc4s3)n2)cc1`, the survival is 6% (active).

For `CCCCN(C)CCNC(=O)C1CCN(c2nc3ccc(CC)cc3s2)CC1`, the survival was 45%.

In the case of `CC1(N2CCOCC2)CC(=O)N(c2ccccc2)O1` (stereo not drawn), the survival was 62% (active).

Regarding `Cc1ccc(-n2c3c(cc(-c4nc(-c5ccc(Cl)cc5)cs4)c2=O)C(=O)CC(C)(C)C3)cc1`, the survival was 79%.

Regarding `Cc1ccccc1NC(=O)CN1CCCC1`, the survival was 70%.

As for `C=CCn1c(C(NC(=O)c2ccc(Cl)cc2Cl)C(C)C)n[nH]c1=S` (stereo not drawn), the survival was 81%.

With `O=c1c2cn[nH]c2nc(SCc2cccc(Br)c2)n1-c1ccc(Cl)cc1`, the survival is 122%.

As for `Cc1cccc2nc(-c3cccnc3)c(Nc3ccc(C(C)C)cc3)n12`, the survival was 70%.

On to `CCOc1ccc(NC(=O)CSc2oc(-c3ccco3)nc2S(=O)(=O)c2ccccc2)cc1`, for which the survival was 101%.

Consider `Cc1c(-c2nsc(NC(=O)c3cccc(Cl)c3)n2)nnn1-c1ccccc1C(F)(F)F`, for which the survival is -4% (active).

As for `COc1ccc(Cl)cc1NC(=O)Cn1ncc2c3ccccc3n(Cc3ccccc3)c2c1=O`, the survival was 125%.

For the compound `CC(C)(C)C1CCc2c(sc(NC(=O)CCC(=O)O)c2C(=O)Nc2ccccc2C(F)(F)F)C1` (stereo not drawn), the survival was -6% (active).

For `CCCN1CCN(c2ncc3c(n2)CCN(Cc2ccc(OC)c(OC)c2OC)C3)CC1`, the survival was 83%.

In the case of `O=C(CCS(=O)(=O)c1ccc(Br)s1)Nc1cc(C(F)(F)F)cc(C(F)(F)F)c1`, the survival was 42% (active).

Turning to `CCOc1ccccc1NC(=O)c1c(NC(=O)C(C)Oc2ccc(Cl)cc2)sc2c1CCCCC2` (stereo not drawn), the survival was 83%.

Consider `Cc1ccccc1CNC(=O)c1nn(-c2ccccc2F)nc1CO`, for which the survival is 85%.

In the case of `Cn1cc(-c2nnc(-c3ccccc3)o2)c2ccccc21`, the survival was 94%.

Regarding `O=C(Nc1nc2n(n1)C(c1ccccc1)C=C(c1ccccc1)N2)c1ccccc1` (stereo not drawn), the survival is 109%.

For `N#Cc1ccc(-c2cccs2)nc1SCc1ccc(Cl)cc1Cl`, the survival is 74%.

Consider `Cc1cccc(CC(=O)NC2CC(=O)N(c3ccc4c(c3)OCCO4)C2)c1` (stereo not drawn), for which the survival was 72%.

On to `CCc1nn2c(=O)cc(COc3ccc(/C=C(\C#N)C(=O)Nc4ccc(F)cc4)cc3OC)nc2s1`, for which the survival was 106%.

Turning to `Cc1cccc(C(=O)N2CCc3cc(CNC(=O)c4cc5ccccc5[nH]4)ccc32)c1`, the survival was 81%.

In the case of `O=C(Nc1onc2c1CCCC2)c1ccc(Cl)cc1`, the survival was 77%.

For the compound `COc1ccc2oc(-c3ccc(C)c(NC(=O)Cc4ccc(Cl)cc4)c3)nc2c1`, the survival was 151%.

Take `COC(=O)c1ccc(-n2c(CCC(=O)O)ccc2-c2ccc(C)cc2)cc1`: the survival was 49%.

On to `COc1ccc(Br)cc1[C@@H]1Nc2ccc(C(=O)O)cc2[C@@H]2C=CC[C@@H]21`, for which the survival is 36% (active).

For the compound `Cc1ccc(OCC(=O)Nc2nnc(S(=O)(=O)N3c4ccccc4CC3C)s2)cc1` (stereo not drawn), the survival was 34% (active).

With `Cc1ccccc1Cn1c(COc2ccc(Cl)cc2)nc2ccccc21`, the survival was 114%.

In the case of `O=C(NCc1ccco1)c1ccc2c(c1)N(Cc1ccc(Cl)cc1)C(=O)c1ccccc1S2(=O)=O`, the survival is 89%.

For the compound `CCC(Nc1ccc(-c2nc(-c3ccco3)no2)cc1[N+](=O)[O-])c1ccccc1` (stereo not drawn), the survival is 53%.

Consider `Cc1ccc(-c2nc3ccccn3c2Nc2ccc3c(c2)OCCO3)o1`, for which the survival is 45%.

For `COc1ccccc1-c1nc2cc(NC(=O)c3ccccc3Cl)ccc2o1`, the survival is 61%.

With `O=C(CSc1nc(-c2ccc(F)cc2)[nH]c1-c1ccc(F)cc1)Nc1ccc2c(c1)OCO2`, the survival was 97%.

Turning to `COc1cc(NC(=O)c2cc3c(=O)n(Cc4cccs4)ccc3nc2C)cc(OC)c1OC`, the survival is 0% (active).

In the case of `O=C(OC1CSc2nc3ccccc3n2C1)c1ccccc1Cl` (stereo not drawn), the survival was 95%.

Take `Cc1cc(C)c(C#N)c(N2CCN(c3cccc(C)c3C)CC2)n1`: the survival was 106%.

Turning to `CC(C)(C)c1ccc(OCC(=O)NC(Cc2c[nH]c3ccccc23)C(=O)O)cc1` (stereo not drawn), the survival is 56%.

Regarding `CCOC(=O)N1CCN(C(=O)c2ccc3c(c2)N(Cc2cccc(Cl)c2)C(=O)c2ccccc2S3=O)CC1` (stereo not drawn), the survival is 102%.

As to `CCC(C(=O)NCCc1ccc(SC)cc1)n1nc(C)c2c(C)n(-c3ccc(C)cc3)nc2c1=O` (stereo not drawn), the survival was 80%.

For the compound `CCCNC(=O)CSc1c2c(nc3ccc(Cl)cc13)CCCC2`, the survival was 62%.

As to `CN(c1ccc(F)cc1)S(=O)(=O)N1CCCC(C(=O)NCc2cccc(Br)c2)C1` (stereo not drawn), the survival was 72%.

In the case of `COc1ccc(CCN2C(=O)c3[nH]nc(-c4ccccc4O)c3C2c2cccc(OC)c2)cc1` (stereo not drawn), the survival is 66%.

On to `COc1ccc2c(c1)Cc1sc(NC(=O)c3ccccc3C)nc1-2`, for which the survival is 102%.

Turning to `CCc1c(CN2CCN(c3ccccc3F)CC2)csc1C`, the survival was 32% (active).

In the case of `Cc1ccc2c(CNCC(C)c3ccccc3)c(C(=O)O)n(Cc3ccccc3C)c2c1` (stereo not drawn), the survival is 70%.

In the case of `CCCOc1ccc(CNC(=O)C(CC)n2nc(C)c3sc4ccccc4c3c2=O)cc1` (stereo not drawn), the survival was 69%.

Consider `CC1CCN(S(=O)(=O)c2nnc(NC(=O)c3ccc(C(C)C)cc3)s2)CC1`, for which the survival is 62%.

In the case of `Cc1ccc(N2CC(NC(=O)Cc3cccs3)CC2=O)cc1` (stereo not drawn), the survival was 8% (active).

Consider `COc1ccc(-c2cc(C(=O)Nc3ccn(Cc4ccc(C)cc4)n3)no2)cc1OC`, for which the survival is 57%.

For the compound `Cc1nn(C)c2c1c(C(F)(F)F)cc(=O)n2CC(=O)NCc1ccccc1Cl`, the survival is 80%.

Turning to `N#Cc1c(NC(=O)c2cccs2)sc2c1CCCCC2`, the survival was 87%.

As to `O=C(Cn1c(=O)sc2ccccc21)OCc1ccccc1`, the survival was 83%.

As to `Cc1cc2c(cc1C)C(C)CC(C)(C)N2` (stereo not drawn), the survival is 94%.

Turning to `Cc1ccc(NC(=O)CCn2c(=O)c3cccn3c3ccccc32)cc1C`, the survival is 46% (active).

Regarding `O=C(Nc1ccc(N2CCOCC2)cc1)c1ncn[nH]1`, the survival was 86%.

Consider `COC(=O)c1ccc(-n2c(/C=C\c3cccc(Br)c3)nc3ccccc3c2=O)cc1`, for which the survival was 70%.

With `Cc1ccc(-c2nnc(Nc3cccc(O)c3)c3ccccc23)cc1S(=O)(=O)NCC1CCCO1` (stereo not drawn), the survival was 74%.

In the case of `COc1ccc(-c2cc(C(=O)Oc3cccc(C)c3)c3cc(C)ccc3n2)cc1`, the survival was 13% (active).

As to `Cc1cccc(N2CCN(C(=O)c3cc(S(=O)(=O)N4CCC(C)CC4)cn3C)CC2)c1C`, the survival is 58%.

`CCOc1ccccc1NS(=O)(=O)c1c(C)nc2sccn2c1=O`: the survival was 63%.

`Cc1sc2c(c1C)c(=O)n(CCc1ccccc1)c(=O)n2Cc1ccc(F)cc1`: the survival was 52%.

The record behind these values is PubChem BioAssay AID463173 (ICCB-Longwood Screening Facility, Harvard Medical School, 2010).
